# According to PubChem BioAssay AID624351 (Southern Research Specialized Biocontainment Screening …, 2012):
# Among all 2,400 compounds or so, about 1,400 (58%) were called active.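 The calls were made as follows: active = inhibition of 30% or more at any tested dose; inconclusive = primary hits over the limit that were never retested; inactive = the rest.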 The set was probably picked from earlier hits. The list shows a part of the results.
# Test: coupled detection enzyme interference, dose response, artefact control for MgcRacGAP inhibitor project, biochemical, coupled enzyme counter-screen (AID 624351);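 also: signal is the ADP detection kit reading of free GDP without any GAP enzyme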
# Conditions: ADP Hunter coupled enzyme counter-screen, fluorescence, no MgcRacGAP; series mostly up to 80 µM
row,Compound,IC50
1,COc1ccc(NC(=O)C(C)N2CCN(C)CC2)cc1 (centres undefined),inactive
2,Cc1ccc(Nc2ccc(N)cc2S(=O)(=O)O)cc1,40.2 µM (active)
3,Cc1c(NC(=O)CNCc2ccc3c(c2)OCO3)c(=O)n(-c2ccccc2)n1C,inactive
4,O=C(CNS(=O)(=O)c1ccccc1)N/N=C/c1ccc(O)cc1,61.6 µM (active)
5,COc1cccc(CN2CCN(C(=O)c3ccco3)CC2)c1OC,inactive
6,O=C(O)C1CSC(c2ccco2)N1 (centres undefined),inactive
7,COc1ccccc1CNCC(=O)Nc1ccc(N(C)C)cc1,63.3 µM (active)
8,COc1ccc(Oc2cn[nH]c2-c2ccc(O)cc2O)cc1,29.9 µM (active)
9,COc1cc(/C=C(\C#N)C(=O)c2c[nH]c3ccccc23)cc(OC)c1O,51.3 µM (active)
10,CCCS(=O)(=O)N1CCN(C2Cc3ccccc3C2)CC1,inactive
11,CN(C)c1ccc(Sc2ccc3nc(N)nc(N)c3c2)cc1,53.7 µM (active)
12,COc1cc(OC)c(OC)cc1CN1CCN(C(=O)c2cccc3ccccc23)CC1,inactive
13,Oc1ccc(/C=N/NC(=S)NCc2ccco2)cc1,44.4 µM (active)
14,CCN(CC)S(=O)(=O)c1ccc(C)c(NC(=O)CN2CCN(Cc3ccccc3)CC2)c1,inactive
15,C=CCc1cc(Cl)ccc1OCCN(C)C,inactive
16,CC(=O)Nc1ccc(Nc2ccccc2)cc1,75.5 µM (active)
17,Cc1ccc(S(=O)(=O)Nc2nsc(N)n2)cc1,inactive
18,CN1C(=O)C2C(c3ccc(N(C)C)cc3)=NN(Cc3ccccc3)C2C1=O (centres undefined),46.5 µM (active)
19,O=C1NC(=S)NC1=Cc1ccco1,inactive
20,CC[n+]1c(/C=C2\Sc3ccccc3N2C)ccc2cccc(C)c21,inactive
21,Cc1ccc(/C=N/Nc2ccc(C(=O)O)cc2)s1,79.7 µM (active)
22,Cc1c(O)ccc(NC(=O)/C=C/c2ccccc2)c1C,37.7 µM (active)

row,Compound,IC50
1,COC(=O)C1=C(C)N(Cc2ccco2)C(=O)/C1=C\c1ccc([N+](=O)[O-])cc1,inactive
2,COc1ccc(CNCC(=O)Nc2cc(OC)cc(OC)c2)cc1,inactive
3,COc1ccc(-n2c(=O)c3c4c(sc3n3c(=S)[nH]nc23)CCCC4)cc1,30.3 µM (active)
4,COc1ccc2cc(C(=O)Nc3ccc(O)cc3)sc(=O)c2c1OC,24.8 µM (active)
5,O=C1c2cccc(NCCNCCO)c2C(=O)c2cccc(NCCNCCO)c21,inactive
6,Oc1ccc2ccccc2c1Br,15.8 µM (active)
7,Nc1ccc(N2CCN(c3ccc(F)cc3)CC2)cc1,19.9 µM (active)
8,CC(=O)c1c(Nc2ccc3c(c2)OCCO3)oc(C)cc1=O,77.3 µM (active)
9,CC(=O)Nc1ccc(N=Nc2ccc(O)cc2)cc1,24.5 µM (active)
10,CCCN1C(=O)S/C(=C/c2ccc(N3CCOCC3)o2)C1=O,inactive
11,COc1ccc(CN2CCN(CCCCOc3ccc(Cl)cc3)CC2)c(OC)c1OC,inactive
12,COc1cc(/C=N/Nc2nc(C)cc(C)n2)ccc1O,60.7 µM (active)
13,CC(=O)N(C1=C(Cl)C(=O)c2ccccc2C1=O)c1ccc(C(=O)O)cc1,inactive
14,Cn1c(=O)[nH]c(=O)c2c1[nH]c(=S)n2Cc1ccc(Cl)cc1,22.2 µM (active)
15,Cc1cc(=O)c2c(O)c(O)ccc2o1,41.8 µM (active)
16,COc1ccc2c(/C=N/Nc3ccc(C(=O)O)cc3)c[nH]c2c1,58.5 µM (active)
17,COc1cc(/C=C/c2ccc3cccc(O)c3n2)ccc1O,81.5 µM (active)
18,CNC(=S)N/N=C/c1ccc(N2CCOCC2)s1,inactive
19,O=C1/C(=C\c2ccc(Cl)c(Cl)c2)CN(C(=O)CCN2CCOCC2)C/C1=C/c1ccc(Cl)c(Cl)c1,inactive
20,COc1cccc(/C=C2\C(=O)C(=O)c3ccccc32)c1,inactive
21,CC(C)c1ccc(/C=N/N2CCCCC2)cc1,inactive
22,COc1ccc(-c2cn[nH]c2-c2ccc(O)cc2O)cc1OC,57.6 µM (active)
